Results reported in PubChem BioAssay (Tox21).
Values joined by “and” are separate entries in the source; they are usually repeats but may differ in a detail not shown here. Equal entries are not always repeated. Records with an inconclusive call do not appear. Active and inactive are the calls of the source. Calls follow the shape of the dose curve; as a rule, active = well fitted curve in the direction sought with a large enough effect in the repeat runs; inconclusive = weak or mixed curves; inactive = no such curve, though single readings can be large; an effect the other way counts as inactive or inconclusive.

Tests used:
[1] = qHTS assay to identify small molecule agonists of the RXR signaling pathway - cell viability counter screen (AID 1159529); also: nearly all actives have a fitted effect of over 50% in size; also: potency is read from the fitted curve at half-maximal effect
Summary of the method: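 Luminescence from CellTiter-Glo (30 min, RT) measured viability in the same wells as the beta-lactamase reporter readout. Cells: GeneBLAzer RXR-alpha HEK 293T, 2% charcoal-stripped FBS. Compound exposure 16 hr, 37 C.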

[2] = qHTS assay to identify small molecule antagonists of the retinoid acid receptor (RAR) signaling pathway - cell viability counter screen (AID 1159551); also: nearly all actives have a fitted effect of over 35% in size; also: potency is read from the fitted curve at half-maximal effect
Summary of the method: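 ATP-based viability, C3RL4 cells, 6 h at 37 C with 1 uM final retinol co-added after compound; luminescence read 30 min post CellTiter-Glo, RT.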

[3] = qHTS assay to identify small molecule antagonists of the retinoic acid receptor (RAR) signaling pathway (AID 1159552; also: nearly all actives have a fitted effect of over 50% in size; also: potency is read from the fitted curve at half-maximal effect)
Summary of the method: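 Luminescence from a RARE luciferase reporter in C3RL4 cells served as read-out. Cells received compounds together with 1 uM final retinol and incubated 6 hr at 37 C before detection reagent was added for 30 min at room temperature.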

[4] = qHTS assay to identify small molecule agonists of the retinoic acid receptor (RAR) signaling pathway (AID 1159553)
Summary of the method: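 Quantitative high-throughput format: the Tox21 10K library was tested on C3RL4 RARE-luciferase cells for 6 hr at 37 C and 5% CO2, with luminescence measured after a 30 min room-temperature reagent step.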

[5] = qHTS assay to identify small molecule antagonists of the estrogen related receptor (ERR) signaling pathway - cell viability counter screen (AID 1224818);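 also: series mostly up to about 46 µM; viability measured after 17.5 h of compound exposure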
Summary of the method: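 Quantitative high-throughput viability counter screen in ERR cells. Compounds (DMSO) incubated 17.5 h at 37 C; read-out was CellTiter-Fluor fluorescence.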

[6] = qHTS assay to identify small molecule antagonists of the estrogen related receptor signaling pathway with the pleiotropic PPARgamma coactivator (PGC) cell viability counter screen (AID 1224822; also: series mostly up to about 46 µM)
Summary of the method: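 Cytotoxicity in the PGC/ERR cell line is assessed with CellTiter-Fluor, read as fluorescence intensity 30 min after reagent addition, following 17.5 h compound treatment at 37 C.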

Measured: Potency

Brc1cccc(-c2ccccc2)c1
inactive: [1] | [2] | [3] | [4]

C[C@]12C/C(=C/O)C(=O)C[C@@H]1CC[C@@H]1[C@@H]2CC[C@@]2(C)[C@H]1CC[C@]2(C)O
active: [1] 24.8 µM | [3] 24.6 µM and 26.6 µM
inactive: [2]

C[N+]1(C)[C@@H]2CC[C@H]1CC(OC(=O)C(CO)c1ccccc1)C2 (stereo partly specified)
inactive: [1] | [2] | [3] | [4]

Oc1ccc2[nH]cc(CCCCN3CC=C(c4ccccc4)CC3)c2c1
inactive: [1] | [2] | [3] | [4]

C#CCO
inactive: [1] | [2] | [3] | [4]

O=[N+]([O-])c1ccc(Cl)c(Cl)c1Cl
inactive: [1] | [2] | [3]

CCOC(=O)CCN(SN(C)C(=O)Oc1cccc2c1OC(C)(C)C2)C(C)C
active: [3] 61.1 µM
inactive: [1] | [2] | [4]

COc1nc(C)nc(NC(=O)NS(=O)(=O)c2ccccc2Cl)n1
inactive: [1] | [2] | [3] | [4]

Nc1nc(N)c(N)c(N)n1
inactive: [1] | [2] | [3]

N#Cc1sc2c(=O)c3ccccc3c(=O)c=2sc1C#N
active: [1] 9.77 µM | [2] 27.3 µM | [3] 30.6 µM

COc1ccc2c3c1O[C@H]1[C@H](O)CC[C@H]4[C@@H](C2)N(C)CC[C@@]341
inactive: [1] | [2] | [3]

O=S1OCC2C(CO1)C1(Cl)C(Cl)=C(Cl)C2(Cl)C1(Cl)Cl (stereo unspecified)
active: [1] 48.9 µM | [2] 54.5 µM | [3] 48.6 µM and 54.4 µM

Oc1cc(Cl)cc(Cl)c1
inactive: [1] | [2] | [3] | [4]

Clc1cc(Cl)c(-c2cc(Cl)c(Cl)cc2Cl)cc1Cl
inactive: [1] | [2] | [3]

CCCCC(CC)COC(=O)OOC(C)(C)C (stereo unspecified)
inactive: [1] | [2] | [3] | [4]

CC(C)[C@@H](Nc1ccc(C(F)(F)F)cc1Cl)C(=O)OC(C#N)c1cccc(Oc2ccccc2)c1 (stereo partly specified)
inactive: [1] | [2] | [3] | [4]

CCN(CC)C(=O)N[C@@H]1C=C2c3cccc4[nH]cc(c34)C[C@@H]2N(C)C1
inactive: [1] | [2] | [3]

CC1CCCC1
inactive: [1] | [2] | [3] | [4]

O=C(CCCCl)c1ccc(F)cc1
inactive: [1] | [2] | [3]

Cc1ccc([N+](=O)[O-])[c]2c1[O][Hg]2
active: [1] 3.01 µM | [2] 6.68 µM | [3] 1.5 µM

Oc1cc(Cl)c(Cl)c(Cl)c1Cl
inactive: [1] | [2] | [4]
active: [3] 53.2 µM

CCC[CH2][Sn]([CH2]CCC)([CH2]CCC)[CH2]CCC
active: [1] 21.9 µM | [2] 43.3 µM | [3] 9.69 µM
inactive: [4]

S=C=NCCc1ccccc1
inactive: [1] | [2] | [3]

O=NN(CCO)CCO
inactive: [1] | [2] | [3]

[Cl][Hg][c]1ccccc1
active: [1] 1.23 µM | [2] 17.2 µM | [3] 1.09 µM

C[C@]12Cc3cn[nH]c3C[C@@H]1CC[C@@H]1[C@@H]2CC[C@@]2(C)[C@H]1CC[C@]2(C)O
inactive: [2] | [3]
active: [1] 6.01 µM

CCc1cccc(C)c1N(C(=O)CCl)[C@@H](C)COC
inactive: [1] | [2] | [4]

CN
inactive: [1] | [2] | [3] | [4]

CCCCC(CC)COC(=O)c1ccccc1C(=O)OCC(CC)CCCC (stereo unspecified)
inactive: [1] | [2] | [5] | [6]

[O]=[Cr][O][Cr]=[O]
inactive: [1] | [2] | [3] | [4]

CC(Cl)CCl (stereo unspecified)
inactive: [1] | [2] | [3] | [4]

CC(C)c1c(CN(C)C(C)Cc2ccccc2)n(C)n(-c2ccccc2)c1=O (stereo unspecified)
inactive: [1] | [2] | [3] | [4]

CC1(C)C(C=C(Cl)Cl)C1C(=O)OC(C#N)c1ccc(F)c(Oc2ccccc2)c1 (stereo unspecified)
inactive: [1] | [2] | [3] | [4]

CN(C)CCc1c[nH]c2ccccc12
inactive: [1] | [2] | [3] | [4]
